Test results as given in PubChem BioAssay (Tox21).
Records with an inconclusive call do not appear. The source made the active and inactive calls. Unless noted, calls follow the shape of the dose curve; as a rule, active = well fitted curve in the direction sought with a large enough effect in the repeat runs; inconclusive = weak or mixed curves; inactive = no such curve, though single readings can be large; an effect the other way counts as inactive or inconclusive.

Legend:
[1] = qHTS assay to identify small molecule agonists of the farnesoid-X-receptor (FXR) signaling pathway - cell viability counter screen (AID 743218); also: % is scaled to controls: 0 for no effect and ±100 for the full control effect; nearly all actives have a fitted effect of over 45% in size
Method in brief: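 In GeneBLAzer FXR-UAS-bla HEK 293T cells, compounds act for 16 h at 37 C. Cell viability is then scored in the reporter wells by CellTiter-Glo, 30 min at RT, luminescence.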

[2] = qHTS assay to identify small molecule antagonists of the farnesoid-X-receptor (FXR) signaling pathway - cell viability counter screen (AID 743221; active = well fitted cell-killing curve with a large enough effect in the repeat runs, not every such curve was filed as active; also: % is scaled to controls: 0 for no effect and ±100 for the full control effect; nearly all actives have a fitted effect of over 50% in size)
Method in brief: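 Multiplexed counter screen: viability of FXR-bla HEK 293T cells under agonist stimulation by chenodeoxycholic acid (50 uM, final) and test compound for 16 h at 37 C, measured by CellTiter-Glo luminescence in the reporter wells.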

[3] = target: Vitamin D3 receptor (Homo sapiens) (UniProt P11473); assay: qHTS assay to identify small molecule agonists of the vitamin D receptor (VDR) signaling pathway (AID 743222; calls by dose curve; also: % is scaled to controls: 0 for no effect and ±100 for the full control effect)
Chain of Vitamin D3 receptor (Homo sapiens) (P11473 whole entry, looked up): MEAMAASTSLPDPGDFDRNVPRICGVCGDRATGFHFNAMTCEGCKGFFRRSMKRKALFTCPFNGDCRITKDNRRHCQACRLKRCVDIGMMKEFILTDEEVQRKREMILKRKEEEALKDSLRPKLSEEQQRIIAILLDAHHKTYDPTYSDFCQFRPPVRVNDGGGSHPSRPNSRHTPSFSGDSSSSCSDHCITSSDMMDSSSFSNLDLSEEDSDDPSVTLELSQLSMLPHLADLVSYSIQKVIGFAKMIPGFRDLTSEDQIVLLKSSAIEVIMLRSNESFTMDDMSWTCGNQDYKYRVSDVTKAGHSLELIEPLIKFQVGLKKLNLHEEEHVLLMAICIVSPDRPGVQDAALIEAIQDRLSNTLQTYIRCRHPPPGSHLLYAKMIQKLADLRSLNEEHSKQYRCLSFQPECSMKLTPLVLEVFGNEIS
Method in brief: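 Agonist activity measured in VDR-bla reporter cells. Exposure 16 h, 37C, 5% CO2; detection by B/G FRET substrate, 2 h RT.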

[4] = target: Vitamin D3 receptor (Homo sapiens) (UniProt P11473); assay: qHTS assay to identify small molecule antagonists of the vitamin D receptor (VDR) signaling pathway (AID 743223; active = well fitted inhibition curve with a large enough effect in the signal ratio in the repeat runs, not every such curve was filed as active; the % refers to the signal ratio; also: % is scaled to controls: 0 for no effect and ±100 for the full control effect)
Method in brief: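 Cells carrying a VDR-driven beta-lactamase reporter (VDR-bla) were co-treated with compound and 3 nM final 1alpha,25-dihydroxyvitamin D3 for 16 h at 37C; reporter activity was measured as FRET substrate fluorescence after 2 h at room temperature.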

[5] = qHTS assay to identify small molecule agonists of the NFkB signaling pathway - cell viability counter screen (AID 1159515; calls by dose curve; also: series mostly up to about 61 µM; % is scaled to controls: 0 for no effect and ±100 for the full control effect; nearly all actives have a fitted effect of over 55% in size)
Method in brief: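 Viability in NFkB-bla ME-180 cells was measured by CellTiter-Glo luminescence, 30 min room temperature, in wells already treated 5 hr with compounds and read for reporter FRET.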

[6] = qHTS assay to identify small molecule agonists of the endoplasmic reticulum stress response signaling pathway (AID 1159516; active = well fitted activation curve with a large enough effect in the signal ratio in the repeat runs, not every such curve was filed as active; the % refers to the signal ratio; also: potency is read from the fitted curve at half-maximal effect)
Method in brief: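 ER stress element reporter (bla) in HeLa. 1,500 cells/well, overnight attachment; 5 hr compound; 2 hr RT substrate; dual-emission fluorescence.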

[7] = qHTS assay to identify small molecule agonists of the endoplasmic reticulum stress response signaling pathway - cell viability counter screen (AID 1159517; calls by dose curve;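 also: HeLa cells carrying an ER stress response element beta-lactamase reporter; series mostly up to about 61 µM; % is scaled to controls: 0 for no effect and ±100 for the full control effect; nearly all actives have a fitted effect of over 50% in size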)
Method in brief: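 Counter-screen wells were identical to the reporter wells. Cells were plated at 1,500 per well and dosed for 5 hr, then read for luminescence 30 min after CellTiter-Glo addition.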

[8] = qHTS assay to identify small molecule antagonists of the retinoid-related orphan receptor gamma (ROR-gamma) signaling pathway - cell viability counter screen (AID 1159520); also: % is scaled to controls: 0 for no effect and ±100 for the full control effect; nearly all actives have a fitted effect of over 50% in size
Method in brief: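 Tet-on ROR gamma CHO cells were given compounds for 2 hr, then doxycycline hyclate at 1 uM final, and incubated 16 hr at 37 C. Viability was measured as ATP content by CellTiter-Glo luminescence.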

[9] = target: Nuclear receptor ROR-gamma (Homo sapiens) (UniProt P51449); assay: qHTS assay to identify small molecule antagonists of the retinoid-related orphan receptor gamma (ROR-gamma) signaling pathway (AID 1159521;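 also: CHO cells with doxycycline inducible ROR-gamma driving an RORE luciferase reporter; top concentration of the series differs between compounds; % is scaled to controls: 0 for no effect and ±100 for the full control effect; nearly all actives have a fitted effect of over 50% in size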)
Method in brief: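 Cells were plated, rested 4 h at 37 C, exposed to compounds for 2 h, then given 1 uM final doxycycline hyclate to induce RORγ expression. After 16 h, ONE-Glo luminescence from the ROR response element reporter was measured.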

[10] = qHTS assay to identify small molecule agonists of the AP-1 signaling pathway - cell viability counter screen (AID 1159525; calls by dose curve; also: nearly all actives have a fitted effect of over 55% in size)
Method in brief: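 AP-1-bla ME-180 cells in Opti-MEM with 0.5% dialyzed FBS, compound exposure 5 h at 37 C in 15-point titration. Viability read in the same wells as ATP content by CellTiter-Glo luminescence, normalised to tetra-n-octylammonium bromide and DMSO controls.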

[11] = qHTS assay to identify small molecule agonists of the AP-1 signaling pathway (AID 1159526; calls by dose curve; also: potency is read from the fitted curve at half-maximal effect)
[12] = target: Retinoic acid receptor RXR-alpha (Homo sapiens) (UniProt P19793); assay: qHTS assay to identify small molecule agonists of the RXR signaling pathway (AID 1159527; calls by dose curve; also: nearly all actives have a fitted effect of over 35% in size; also: potency is read from the fitted curve at half-maximal effect)
Chain of Retinoic acid receptor RXR-alpha (Homo sapiens) (P19793 whole entry, looked up): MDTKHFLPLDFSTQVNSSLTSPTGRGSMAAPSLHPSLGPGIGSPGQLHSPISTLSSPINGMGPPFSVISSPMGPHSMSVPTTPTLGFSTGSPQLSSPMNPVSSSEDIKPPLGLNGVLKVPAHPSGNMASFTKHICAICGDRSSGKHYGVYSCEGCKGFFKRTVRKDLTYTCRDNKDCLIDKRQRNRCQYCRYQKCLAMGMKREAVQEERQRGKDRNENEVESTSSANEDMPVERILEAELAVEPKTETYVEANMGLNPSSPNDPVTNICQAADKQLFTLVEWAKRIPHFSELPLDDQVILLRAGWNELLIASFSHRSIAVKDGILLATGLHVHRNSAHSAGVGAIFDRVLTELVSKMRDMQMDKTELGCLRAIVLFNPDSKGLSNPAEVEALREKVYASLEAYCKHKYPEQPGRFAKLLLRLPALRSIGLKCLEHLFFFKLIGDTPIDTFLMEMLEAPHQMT
Method in brief: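 Cells plated at 2,000/well, rested 5 hr at 37 C, pin-dosed with DMSO compound solutions, incubated 16 hr, then loaded with B/G FRET substrate for 2 hr at RT before dual-emission fluorescence reading.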

[13] = qHTS assay to identify small molecule agonists of the peroxisome proliferator-activated receptor delta (PPARd) signaling pathway - cell viability counter screen (AID 743211); also: % is scaled to controls: 0 for no effect and ±100 for the full control effect; nearly all actives have a fitted effect of over 55% in size
Method in brief: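 Counter screen for cytotoxicity run in parallel with the PPARd reporter screen. Beta-lactamase reporter HEK293H cells exposed to compounds 17 h; ATP-based CellTiter-Glo luminescence quantified viability.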

[14] = qHTS assay to identify small molecule antagonists of the peroxisome proliferator-activated receptor delta (PPARd) signaling pathway - cell viability counter screen (AID 743213)
Method in brief: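 Viability counter-screen, qHTS format: PPARd-bla HEK293H, L165041 300 nM final, 17 h compound exposure at 37 C, CellTiter-Glo luminescence after 30 min RT.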

[15] = qHTS assay to identify small molecule agonists of the vitamin D receptor (VDR) signaling pathway - cell viability counter screen (AID 743224)
Method in brief: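 VDR-bla cell line, quantitative HTS format; 16 h compound incubation (37C, 5% CO2); ATP-based CellTiter-Glo luminescence measured in the reporter assay wells.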

[16] = qHTS assay to identify small molecule antagonists of the vitamin D receptor (VDR) signaling pathway - cell viability counter screen (AID 743225)
Method in brief: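 HEK293T VDR-bla; cpd + 1a,25-(OH)2D3 3 nM final, 16 h 37C/5% CO2; B/G FRET substrate 2 h RT; then CellTiter-Glo 30 min RT, luminescence.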

[17] = target: Peroxisome proliferator-activated receptor delta (Homo sapiens) (UniProt Q03181); assay: qHTS assay to identify small molecule antagonists of the peroxisome proliferator-activated receptor delta (PPARd) signaling pathway (AID 743215; active = well fitted inhibition curve with a large enough effect in the signal ratio in the repeat runs, not every such curve was filed as active; the % refers to the signal ratio;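 also: cells stimulated with agonist L165041 at 300 nM final during compound exposure; series mostly up to about 62 µM; % is scaled to controls: 0 for no effect and ±100 for the full control effect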)
Chain of Peroxisome proliferator-activated receptor delta (Homo sapiens) (Q03181 whole entry, looked up): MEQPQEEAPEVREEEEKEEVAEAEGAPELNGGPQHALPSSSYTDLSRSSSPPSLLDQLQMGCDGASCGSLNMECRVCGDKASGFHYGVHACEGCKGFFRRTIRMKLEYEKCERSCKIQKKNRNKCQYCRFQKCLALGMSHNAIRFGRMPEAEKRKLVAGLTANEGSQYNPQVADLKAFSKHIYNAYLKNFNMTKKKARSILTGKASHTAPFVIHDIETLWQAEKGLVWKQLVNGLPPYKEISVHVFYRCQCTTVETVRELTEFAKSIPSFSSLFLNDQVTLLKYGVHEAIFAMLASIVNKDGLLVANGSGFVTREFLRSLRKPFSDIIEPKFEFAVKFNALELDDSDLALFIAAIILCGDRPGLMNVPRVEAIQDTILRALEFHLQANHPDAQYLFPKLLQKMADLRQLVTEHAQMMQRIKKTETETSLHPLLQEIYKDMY
Method in brief: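 Antagonist-mode beta-lactamase reporter screen: HEK293H cells with UAS-bla under PPARd control, stimulated by 300 nM L165041 (final) alongside test compound for 17 h at 37 C, then FRET fluorescence after 2 h substrate incubation.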

[18] = target: Bile acid receptor (Homo sapiens) (UniProt Q96RI1); assay: qHTS assay to identify small molecule antagonists of the farnesoid-X-receptor (FXR) signaling pathway (AID 743217; active = well fitted inhibition curve with a large enough effect in the signal ratio in the repeat runs, not every such curve was filed as active; the % refers to the signal ratio; also: % is scaled to controls: 0 for no effect and ±100 for the full control effect)
Chain of Bile acid receptor (Homo sapiens) (Q96RI1 whole entry, looked up): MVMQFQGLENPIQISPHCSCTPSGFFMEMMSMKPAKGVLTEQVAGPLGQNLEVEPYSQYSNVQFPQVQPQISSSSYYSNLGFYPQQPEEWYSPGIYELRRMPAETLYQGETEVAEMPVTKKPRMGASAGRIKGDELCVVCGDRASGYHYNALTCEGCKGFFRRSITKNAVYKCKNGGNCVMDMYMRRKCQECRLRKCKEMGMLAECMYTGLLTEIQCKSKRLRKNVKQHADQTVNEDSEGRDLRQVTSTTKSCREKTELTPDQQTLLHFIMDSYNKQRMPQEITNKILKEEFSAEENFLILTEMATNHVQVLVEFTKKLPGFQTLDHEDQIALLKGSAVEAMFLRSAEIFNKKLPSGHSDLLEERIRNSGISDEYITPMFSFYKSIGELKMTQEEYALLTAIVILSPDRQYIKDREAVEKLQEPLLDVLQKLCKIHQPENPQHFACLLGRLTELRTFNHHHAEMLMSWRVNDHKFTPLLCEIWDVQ
Method in brief: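 Beta-lactamase reporter under UAS control in HEK 293T cells; compound exposure 16 h at 37 °C in the presence of chenodeoxycholic acid (50 uM final); signal from B/G FRET substrate after 2 h at room temperature.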

[19] = target: Peroxisome proliferator-activated receptor delta (Homo sapiens) (UniProt Q03181); assay: qHTS assay to identify small molecule agonists of the peroxisome proliferator-activated receptor delta (PPARd) signaling pathway (AID 743212; calls by dose curve; also: % is scaled to controls: 0 for no effect and ±100 for the full control effect)
Method in brief: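 Quantitative high-throughput agonist screen in a HEK293H beta-lactamase reporter line under UAS control. Compounds in DMSO, at 37 C. Fluorescence read after 2 h with FRET substrate at room temperature.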

[20] = target: Bile acid receptor (Homo sapiens) (UniProt Q96RI1); assay: qHTS assay to identify small molecule agonists of the farnesoid-X-receptor (FXR) signaling pathway (AID 743220; active = well fitted activation curve with a large enough effect in the signal ratio in the repeat runs, not every such curve was filed as active; the % refers to the signal ratio; also: % is scaled to controls: 0 for no effect and ±100 for the full control effect)
Method in brief: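 Beta-lactamase reporter under UAS control in GeneBLAzer FXR HEK 293T cells (5000/well) measured with LiveBLAzer FRET substrate after 2 h at room temperature. Compound exposure lasted 16 h at 37C.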

CO/N=C(\C(=O)O)c1csc(NC(=O)CCl)n1
inactive: outcome [1] | outcome [2] | outcome [3] | outcome [4] | outcome [5] | Potency [6] | outcome [7] | outcome [8] | outcome [9] | outcome [10] | Potency [11] | Potency [12]

COc1cnc(NS(=O)(=O)c2ccc(N)cc2)nc1
inactive: outcome [13] | outcome [14] | outcome [2] | outcome [15] | outcome [16] | outcome [5] | Potency [6] | outcome [7] | outcome [8] | outcome [9] | Potency [11] | Potency [12]

c1cc2ccc3ccc4ccc5cccc6c(c1)c2c3c4c56
active: Potency [6] 1.74 µM
inactive: activity change, negative = cytotoxicity [13] -28.1% [at 2.7 µM] | viability change, negative = cytotoxic [14] -10.9% [at 2.83 µM] | ratio activity, negative = inhibition [17] 2.1% [at 2.83 µM] | activity change, negative = inhibition [18] 6.71% [at 2.69 µM] | viability change, negative = cytotoxic [1] 0.833% [at 2.7 µM] | activity change, negative = cytotoxicity [2] 2.77% [at 2.69 µM] | activity change, negative = inhibition [4] -9.77% [at 3.11 µM] | activity change, negative = cytotoxicity [15] 11.1% [at 2.7 µM] | viability change, negative = cytotoxic [16] -0.521% [at 3.11 µM] | activity, negative = cytotoxic [5] -1.06% [at 3.12 µM] | activity change, negative = cytotoxicity [7] 6.55% [at 3.11 µM] | activity, negative = cytotoxicity [8] 0.12% [at 3.27 µM] | activity change, negative = inhibition [9] 7.63% [at 3.27 µM] | activation [11] -1.11% [at 2.72 µM] | activation [12] 5.24% [at 2.71 µM]

COc1cc2nc(N3CCN(C(=O)C4CCCO4)CC3)nc(N)c2cc1OC (configuration not stated)
inactive: outcome [13] | outcome [19] | outcome [14] | outcome [17] | outcome [1] | outcome [2] | outcome [5] | Potency [6] | outcome [7] | outcome [8] | outcome [9] | Potency [11] | Potency [12]

CCCCCCCCCCCCCCCC/C=C/C1CC(=O)OC1=O (configuration not stated)
active: Potency [11] 16.9 µM
inactive: outcome [13] | outcome [19] | outcome [14] | outcome [17] | outcome [18] | outcome [1] | outcome [20] | outcome [2] | outcome [3] | outcome [15] | outcome [16] | outcome [5] | Potency [6] | outcome [7] | outcome [9] | outcome [10] | Potency [12]

CC(C)(O)CCCC1=CCC(C=O)CC1 (configuration not stated)
inactive: outcome [19] | outcome [14] | outcome [17] | outcome [1] | outcome [2] | outcome [4] | outcome [15] | outcome [16] | outcome [5] | Potency [6] | outcome [7] | outcome [8] | outcome [9] | Potency [11] | Potency [12]

CC(C)OC(=O)C(C(=O)OC(C)C)=C1SC=CS1
inactive: outcome [13] | outcome [19] | outcome [14] | outcome [17] | outcome [1] | outcome [2] | outcome [3] | outcome [4] | outcome [15] | outcome [16] | outcome [5] | Potency [6] | outcome [7] | outcome [8] | outcome [9] | Potency [11] | Potency [12]

CC(C)(O)c1ccc(C(C)(C)O)cc1
inactive: outcome [13] | outcome [14] | outcome [1] | outcome [2] | outcome [3] | outcome [15] | outcome [5] | Potency [6] | outcome [7] | outcome [8] | outcome [9] | Potency [11] | Potency [12]

CCN1CCN(C(=O)N[C@@H](C(=O)N[C@@H]2C(=O)N3C(C(=O)O)=C(CSc4nnnn4C)CS[C@H]23)c2ccc(O)cc2)C(=O)C1=O
inactive: outcome [13] | outcome [19] | outcome [17] | outcome [1] | outcome [2] | outcome [5] | Potency [6] | outcome [8] | outcome [9] | outcome [10] | Potency [11] | Potency [12]

Cc1cc(=O)oc2cc(O[C@@H]3SC[C@@H](O)[C@H](O)[C@H]3O)ccc12
inactive: outcome [13] | outcome [19] | outcome [14] | outcome [17] | outcome [18] | outcome [1] | outcome [20] | outcome [2] | outcome [3] | outcome [15] | outcome [5] | Potency [6] | outcome [9] | outcome [10] | Potency [11] | Potency [12]

CCCCCCCCOCCC#N
inactive: outcome [13] | outcome [14] | outcome [1] | outcome [2] | outcome [4] | outcome [15] | outcome [16] | outcome [5] | Potency [6] | outcome [7] | outcome [9] | outcome [10] | Potency [11] | Potency [12]

O=C1c2ccccc2C(=O)N1CO
inactive: outcome [13] | outcome [19] | outcome [17] | outcome [1] | outcome [2] | outcome [15] | outcome [16] | outcome [5] | Potency [6] | outcome [8] | outcome [9] | Potency [11] | Potency [12]

CCCCCCC(O)CO (configuration not stated)
inactive: outcome [14] | outcome [17] | outcome [18] | outcome [1] | outcome [20] | outcome [2] | outcome [15] | outcome [16] | outcome [5] | Potency [6] | outcome [8] | outcome [9] | outcome [10] | Potency [11]
active: Potency [12] 12.3 µM

CCCOc1ccc(C(=O)OCCN(CC)CC)cc1N
inactive: outcome [13] | outcome [19] | outcome [14] | outcome [17] | outcome [1] | outcome [2] | outcome [4] | outcome [15] | outcome [16] | outcome [5] | Potency [6] | outcome [8] | outcome [9] | outcome [10] | Potency [11] | Potency [12]
